The supplement of paper PMC11732987, “Enantioselective OTUD7B fragment discovery through chemoproteomics screening and high-throughput optimisation” (Communications Chemistry, 2025)

Experiments:
Assay in all cases: log2 ratio of Biotin-Ahx-Ub-VS probe labelling (fragment/DMSO); higher = less target engagement (more negative = stronger competition), active = hit call of the paper (q ≤ 0.05, log2 ratio ≤ -1)
Details in all cases: compound concentration: 200 uM; treatment time: 3 h
USP42 = molecular target: T1, USP42 (UniProt Q9H9J4)
T1 sequence (whole entry): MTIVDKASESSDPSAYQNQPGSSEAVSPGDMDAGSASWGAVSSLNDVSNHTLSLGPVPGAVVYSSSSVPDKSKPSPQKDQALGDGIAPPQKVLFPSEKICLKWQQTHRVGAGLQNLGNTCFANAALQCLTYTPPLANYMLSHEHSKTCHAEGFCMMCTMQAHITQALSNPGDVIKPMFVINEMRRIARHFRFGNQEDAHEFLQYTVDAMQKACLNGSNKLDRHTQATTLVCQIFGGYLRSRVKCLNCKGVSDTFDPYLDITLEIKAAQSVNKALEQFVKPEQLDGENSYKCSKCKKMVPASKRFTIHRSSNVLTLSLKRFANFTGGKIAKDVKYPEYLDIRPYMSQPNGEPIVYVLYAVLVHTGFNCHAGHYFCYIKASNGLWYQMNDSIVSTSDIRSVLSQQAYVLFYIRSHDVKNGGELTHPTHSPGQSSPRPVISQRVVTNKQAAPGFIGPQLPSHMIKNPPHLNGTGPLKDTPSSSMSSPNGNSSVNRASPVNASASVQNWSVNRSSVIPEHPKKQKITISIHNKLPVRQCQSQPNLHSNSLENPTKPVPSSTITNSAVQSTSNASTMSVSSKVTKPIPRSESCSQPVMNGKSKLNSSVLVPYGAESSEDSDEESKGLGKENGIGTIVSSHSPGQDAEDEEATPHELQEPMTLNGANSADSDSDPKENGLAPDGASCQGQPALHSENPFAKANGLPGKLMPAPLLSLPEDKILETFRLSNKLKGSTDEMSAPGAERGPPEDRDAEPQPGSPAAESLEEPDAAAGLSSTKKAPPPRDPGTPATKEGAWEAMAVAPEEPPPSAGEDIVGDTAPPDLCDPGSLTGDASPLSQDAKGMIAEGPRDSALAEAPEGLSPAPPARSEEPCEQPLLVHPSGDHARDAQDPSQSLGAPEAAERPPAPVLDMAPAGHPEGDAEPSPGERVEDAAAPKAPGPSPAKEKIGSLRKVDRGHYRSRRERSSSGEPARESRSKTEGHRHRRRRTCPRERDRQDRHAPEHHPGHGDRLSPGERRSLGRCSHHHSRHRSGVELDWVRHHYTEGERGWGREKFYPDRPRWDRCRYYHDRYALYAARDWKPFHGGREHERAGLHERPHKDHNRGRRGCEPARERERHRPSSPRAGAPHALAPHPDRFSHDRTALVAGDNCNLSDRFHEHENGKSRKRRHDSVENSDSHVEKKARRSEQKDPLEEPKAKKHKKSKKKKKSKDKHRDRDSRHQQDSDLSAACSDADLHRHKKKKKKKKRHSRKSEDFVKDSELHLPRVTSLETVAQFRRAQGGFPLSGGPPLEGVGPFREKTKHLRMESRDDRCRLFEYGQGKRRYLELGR
How it was run: (§1)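 Labelled DUBs from HEK293T lysate were NeutrAvidin-enriched, digested with LysC and trypsin, and run by diaPASEF LC-MS/MS. Before that, each 495 µg sample in Tris/CHAPS/IGEPAL buffer with protease inhibitors was treated in triplicate with fragment at 200 µM or vehicle for 3 h, then with Biotin-Ahx-Ub-VS at 0.5 µM final for 1 h. Values are average log2 ratios of fragment over vehicle by unpaired t-test, based on global-median-normalised Spectronaut label-free quantities from proteins with ≥2 unique peptides.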

USP46 = USP46 (UniProt P62068)
How it was run: as §1

USP47 = molecular target: T2, USP47 (UniProt Q96K76)
T2 sequence (whole entry): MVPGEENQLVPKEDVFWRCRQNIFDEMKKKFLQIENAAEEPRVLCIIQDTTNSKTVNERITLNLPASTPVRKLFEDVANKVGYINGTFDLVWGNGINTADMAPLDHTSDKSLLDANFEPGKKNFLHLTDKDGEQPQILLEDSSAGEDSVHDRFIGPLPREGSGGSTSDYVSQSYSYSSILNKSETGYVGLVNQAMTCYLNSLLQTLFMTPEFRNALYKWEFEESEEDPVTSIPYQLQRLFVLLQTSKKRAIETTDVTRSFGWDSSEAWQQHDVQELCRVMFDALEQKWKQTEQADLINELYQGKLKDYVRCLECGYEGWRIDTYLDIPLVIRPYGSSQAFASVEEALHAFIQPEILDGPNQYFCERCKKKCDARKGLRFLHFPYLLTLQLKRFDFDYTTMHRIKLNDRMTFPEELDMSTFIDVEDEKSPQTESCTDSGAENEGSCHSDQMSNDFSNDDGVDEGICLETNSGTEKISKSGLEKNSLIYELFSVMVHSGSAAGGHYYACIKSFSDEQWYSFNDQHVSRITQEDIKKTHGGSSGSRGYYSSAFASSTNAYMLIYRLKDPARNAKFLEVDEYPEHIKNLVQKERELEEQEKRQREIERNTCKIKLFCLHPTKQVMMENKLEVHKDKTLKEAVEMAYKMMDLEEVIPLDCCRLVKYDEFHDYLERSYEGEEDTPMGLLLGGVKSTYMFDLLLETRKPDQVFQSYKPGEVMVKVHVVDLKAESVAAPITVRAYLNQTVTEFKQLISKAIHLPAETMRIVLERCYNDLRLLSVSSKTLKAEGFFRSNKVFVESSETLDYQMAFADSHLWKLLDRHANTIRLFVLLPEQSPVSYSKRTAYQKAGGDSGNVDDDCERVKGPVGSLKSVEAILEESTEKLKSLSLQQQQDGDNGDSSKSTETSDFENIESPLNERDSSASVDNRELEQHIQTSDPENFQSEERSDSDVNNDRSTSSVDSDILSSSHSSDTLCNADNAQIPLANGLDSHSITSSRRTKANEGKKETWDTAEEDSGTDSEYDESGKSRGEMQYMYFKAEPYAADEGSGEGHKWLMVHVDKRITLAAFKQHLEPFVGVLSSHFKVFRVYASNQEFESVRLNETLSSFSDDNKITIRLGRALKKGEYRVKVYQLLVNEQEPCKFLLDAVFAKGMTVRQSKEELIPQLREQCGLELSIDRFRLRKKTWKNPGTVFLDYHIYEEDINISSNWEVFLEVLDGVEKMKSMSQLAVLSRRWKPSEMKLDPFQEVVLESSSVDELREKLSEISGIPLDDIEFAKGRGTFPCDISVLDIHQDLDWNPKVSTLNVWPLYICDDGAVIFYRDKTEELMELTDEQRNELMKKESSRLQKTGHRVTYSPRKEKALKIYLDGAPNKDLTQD
How it was run: as §1

USP48 = molecular target: T3, USP48 (UniProt Q86UV5)
T3 sequence (whole entry): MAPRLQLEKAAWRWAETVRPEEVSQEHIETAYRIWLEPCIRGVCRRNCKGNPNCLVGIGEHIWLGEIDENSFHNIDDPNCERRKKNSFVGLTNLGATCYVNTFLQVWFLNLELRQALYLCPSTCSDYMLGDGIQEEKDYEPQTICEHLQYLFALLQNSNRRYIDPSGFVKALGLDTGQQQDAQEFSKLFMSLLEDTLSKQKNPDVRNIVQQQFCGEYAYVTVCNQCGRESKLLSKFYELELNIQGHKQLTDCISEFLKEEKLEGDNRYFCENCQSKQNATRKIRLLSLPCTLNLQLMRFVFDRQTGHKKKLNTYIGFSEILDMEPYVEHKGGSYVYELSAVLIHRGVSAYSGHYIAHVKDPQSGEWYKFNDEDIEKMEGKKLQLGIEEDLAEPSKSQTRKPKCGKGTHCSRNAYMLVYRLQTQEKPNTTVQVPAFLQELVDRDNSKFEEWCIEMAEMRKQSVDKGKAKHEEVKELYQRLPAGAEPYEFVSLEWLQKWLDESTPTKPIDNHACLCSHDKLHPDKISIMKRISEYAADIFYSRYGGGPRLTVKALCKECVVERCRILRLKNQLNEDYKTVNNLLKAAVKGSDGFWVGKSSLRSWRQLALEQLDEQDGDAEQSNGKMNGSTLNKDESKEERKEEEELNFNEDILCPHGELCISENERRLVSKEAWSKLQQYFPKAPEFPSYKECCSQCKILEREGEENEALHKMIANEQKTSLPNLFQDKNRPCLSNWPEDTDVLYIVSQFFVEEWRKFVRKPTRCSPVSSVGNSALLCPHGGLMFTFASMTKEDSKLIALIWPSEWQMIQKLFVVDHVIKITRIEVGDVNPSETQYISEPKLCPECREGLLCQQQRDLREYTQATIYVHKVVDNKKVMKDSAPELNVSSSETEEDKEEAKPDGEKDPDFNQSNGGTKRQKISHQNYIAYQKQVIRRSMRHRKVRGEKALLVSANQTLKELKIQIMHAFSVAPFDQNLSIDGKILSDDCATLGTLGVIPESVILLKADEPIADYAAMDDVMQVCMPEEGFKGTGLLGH
How it was run: as §1

USP5 = molecular target: T4, USP5 (UniProt P45974)
T4 sequence (whole entry): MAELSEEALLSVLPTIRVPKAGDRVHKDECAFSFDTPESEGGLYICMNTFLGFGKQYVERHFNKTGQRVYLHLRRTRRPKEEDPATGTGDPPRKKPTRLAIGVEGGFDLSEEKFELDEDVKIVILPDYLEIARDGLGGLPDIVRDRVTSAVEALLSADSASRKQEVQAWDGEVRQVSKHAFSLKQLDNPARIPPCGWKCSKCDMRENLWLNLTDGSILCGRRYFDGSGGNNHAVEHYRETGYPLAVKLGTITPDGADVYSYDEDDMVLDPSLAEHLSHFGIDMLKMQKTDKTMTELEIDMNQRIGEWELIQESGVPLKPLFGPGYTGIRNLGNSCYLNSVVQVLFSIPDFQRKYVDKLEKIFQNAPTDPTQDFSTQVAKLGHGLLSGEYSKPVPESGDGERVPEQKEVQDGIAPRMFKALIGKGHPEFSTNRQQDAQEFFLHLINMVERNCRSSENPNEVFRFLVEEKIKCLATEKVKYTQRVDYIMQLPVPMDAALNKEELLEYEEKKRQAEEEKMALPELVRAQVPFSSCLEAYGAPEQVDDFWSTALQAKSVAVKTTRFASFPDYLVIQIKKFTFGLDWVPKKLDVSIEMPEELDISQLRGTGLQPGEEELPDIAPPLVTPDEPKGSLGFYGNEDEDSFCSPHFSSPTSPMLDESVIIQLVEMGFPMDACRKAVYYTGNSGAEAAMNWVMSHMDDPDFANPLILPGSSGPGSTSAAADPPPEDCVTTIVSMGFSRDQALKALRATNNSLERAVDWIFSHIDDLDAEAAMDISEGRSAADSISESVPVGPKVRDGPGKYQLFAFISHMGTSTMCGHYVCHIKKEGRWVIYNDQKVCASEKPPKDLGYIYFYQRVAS
How it was run: as §1

USP54 = USP54 (UniProt Q70EL1)
How it was run: as §1

USP7 = USP7 (UniProt Q93009)
How it was run: as §1

USP8 = molecular target: T5, USP8 (UniProt P40818)
T5 sequence (whole entry): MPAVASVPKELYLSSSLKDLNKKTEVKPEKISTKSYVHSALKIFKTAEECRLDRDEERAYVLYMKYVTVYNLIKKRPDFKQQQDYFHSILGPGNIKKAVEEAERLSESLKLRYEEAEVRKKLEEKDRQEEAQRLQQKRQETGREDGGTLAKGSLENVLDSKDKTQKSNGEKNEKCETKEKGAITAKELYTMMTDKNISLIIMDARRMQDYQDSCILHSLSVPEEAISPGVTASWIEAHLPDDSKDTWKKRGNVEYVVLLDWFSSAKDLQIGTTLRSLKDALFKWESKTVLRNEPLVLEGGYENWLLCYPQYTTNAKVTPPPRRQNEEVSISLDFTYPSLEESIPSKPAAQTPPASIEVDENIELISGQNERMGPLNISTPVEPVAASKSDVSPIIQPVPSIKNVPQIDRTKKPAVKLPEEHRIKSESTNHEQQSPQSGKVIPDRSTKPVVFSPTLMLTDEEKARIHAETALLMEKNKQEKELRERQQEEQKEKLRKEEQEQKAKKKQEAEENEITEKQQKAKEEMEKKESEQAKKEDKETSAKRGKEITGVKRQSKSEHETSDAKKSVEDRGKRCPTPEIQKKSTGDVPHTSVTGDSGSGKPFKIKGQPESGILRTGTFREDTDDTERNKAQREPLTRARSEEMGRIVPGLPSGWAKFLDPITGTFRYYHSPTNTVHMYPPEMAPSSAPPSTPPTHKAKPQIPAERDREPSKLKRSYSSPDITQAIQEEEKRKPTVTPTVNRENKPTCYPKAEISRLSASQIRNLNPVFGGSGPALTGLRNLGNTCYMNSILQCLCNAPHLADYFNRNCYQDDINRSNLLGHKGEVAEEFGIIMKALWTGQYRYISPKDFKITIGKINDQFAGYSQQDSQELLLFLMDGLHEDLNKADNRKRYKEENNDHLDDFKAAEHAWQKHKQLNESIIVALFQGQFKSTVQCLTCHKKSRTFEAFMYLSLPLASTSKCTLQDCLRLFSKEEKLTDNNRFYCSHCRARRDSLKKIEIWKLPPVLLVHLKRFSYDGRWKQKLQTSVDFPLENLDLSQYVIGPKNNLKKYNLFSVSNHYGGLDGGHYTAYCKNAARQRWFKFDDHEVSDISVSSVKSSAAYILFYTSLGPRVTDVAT
How it was run: as §1

USP9X = USP9X (UniProt Q93008)
How it was run: as §1

UniProt O00487 = molecular target: UniProt O00487
How it was run: as §1

Measured: log2 ratio of Biotin-Ahx-Ub-VS probe labelling

Chain of USP54 (Q70EL1 whole entry): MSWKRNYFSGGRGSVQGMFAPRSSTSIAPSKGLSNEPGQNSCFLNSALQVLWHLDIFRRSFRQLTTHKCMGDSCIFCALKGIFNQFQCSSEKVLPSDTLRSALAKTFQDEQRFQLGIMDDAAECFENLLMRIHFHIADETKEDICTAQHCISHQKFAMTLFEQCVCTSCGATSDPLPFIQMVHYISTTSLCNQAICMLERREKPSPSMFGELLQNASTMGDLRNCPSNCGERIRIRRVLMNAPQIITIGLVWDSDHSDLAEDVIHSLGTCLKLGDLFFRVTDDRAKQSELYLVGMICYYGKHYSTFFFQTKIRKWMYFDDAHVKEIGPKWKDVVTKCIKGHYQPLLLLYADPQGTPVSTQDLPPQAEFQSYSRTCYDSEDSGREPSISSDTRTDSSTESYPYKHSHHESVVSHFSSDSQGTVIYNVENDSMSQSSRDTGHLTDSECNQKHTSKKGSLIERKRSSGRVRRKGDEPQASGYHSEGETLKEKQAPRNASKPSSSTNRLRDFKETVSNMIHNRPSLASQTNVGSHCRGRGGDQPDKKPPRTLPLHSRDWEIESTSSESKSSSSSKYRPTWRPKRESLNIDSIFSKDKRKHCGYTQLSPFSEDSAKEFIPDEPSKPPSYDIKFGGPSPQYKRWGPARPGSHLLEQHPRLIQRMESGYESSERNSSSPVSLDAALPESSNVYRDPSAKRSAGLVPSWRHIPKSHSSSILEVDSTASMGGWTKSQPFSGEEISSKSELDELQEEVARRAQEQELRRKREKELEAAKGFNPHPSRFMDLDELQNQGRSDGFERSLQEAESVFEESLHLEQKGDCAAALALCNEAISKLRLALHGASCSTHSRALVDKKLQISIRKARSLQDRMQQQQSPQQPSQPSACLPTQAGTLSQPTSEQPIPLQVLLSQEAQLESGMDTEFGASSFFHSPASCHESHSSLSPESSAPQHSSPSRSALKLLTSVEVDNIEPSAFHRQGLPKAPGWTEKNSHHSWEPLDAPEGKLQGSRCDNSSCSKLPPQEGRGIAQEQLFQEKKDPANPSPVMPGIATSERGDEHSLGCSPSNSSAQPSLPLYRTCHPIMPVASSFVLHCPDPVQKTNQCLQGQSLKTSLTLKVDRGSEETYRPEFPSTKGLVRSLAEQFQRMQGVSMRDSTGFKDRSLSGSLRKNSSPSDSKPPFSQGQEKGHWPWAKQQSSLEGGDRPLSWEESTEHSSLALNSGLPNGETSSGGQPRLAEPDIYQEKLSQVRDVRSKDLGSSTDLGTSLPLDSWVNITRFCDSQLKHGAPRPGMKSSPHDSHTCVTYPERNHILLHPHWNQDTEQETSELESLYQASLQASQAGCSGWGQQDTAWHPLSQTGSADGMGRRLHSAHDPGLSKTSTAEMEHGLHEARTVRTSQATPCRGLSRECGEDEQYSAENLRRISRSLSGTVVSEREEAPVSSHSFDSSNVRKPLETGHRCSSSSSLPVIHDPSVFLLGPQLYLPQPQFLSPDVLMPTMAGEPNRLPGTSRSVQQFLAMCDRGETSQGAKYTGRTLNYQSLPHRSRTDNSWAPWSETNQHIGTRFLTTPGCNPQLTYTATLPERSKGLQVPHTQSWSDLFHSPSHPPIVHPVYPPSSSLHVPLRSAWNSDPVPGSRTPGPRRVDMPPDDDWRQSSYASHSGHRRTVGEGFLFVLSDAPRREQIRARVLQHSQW
Chain of USP7 (Q93009 whole entry, looked up): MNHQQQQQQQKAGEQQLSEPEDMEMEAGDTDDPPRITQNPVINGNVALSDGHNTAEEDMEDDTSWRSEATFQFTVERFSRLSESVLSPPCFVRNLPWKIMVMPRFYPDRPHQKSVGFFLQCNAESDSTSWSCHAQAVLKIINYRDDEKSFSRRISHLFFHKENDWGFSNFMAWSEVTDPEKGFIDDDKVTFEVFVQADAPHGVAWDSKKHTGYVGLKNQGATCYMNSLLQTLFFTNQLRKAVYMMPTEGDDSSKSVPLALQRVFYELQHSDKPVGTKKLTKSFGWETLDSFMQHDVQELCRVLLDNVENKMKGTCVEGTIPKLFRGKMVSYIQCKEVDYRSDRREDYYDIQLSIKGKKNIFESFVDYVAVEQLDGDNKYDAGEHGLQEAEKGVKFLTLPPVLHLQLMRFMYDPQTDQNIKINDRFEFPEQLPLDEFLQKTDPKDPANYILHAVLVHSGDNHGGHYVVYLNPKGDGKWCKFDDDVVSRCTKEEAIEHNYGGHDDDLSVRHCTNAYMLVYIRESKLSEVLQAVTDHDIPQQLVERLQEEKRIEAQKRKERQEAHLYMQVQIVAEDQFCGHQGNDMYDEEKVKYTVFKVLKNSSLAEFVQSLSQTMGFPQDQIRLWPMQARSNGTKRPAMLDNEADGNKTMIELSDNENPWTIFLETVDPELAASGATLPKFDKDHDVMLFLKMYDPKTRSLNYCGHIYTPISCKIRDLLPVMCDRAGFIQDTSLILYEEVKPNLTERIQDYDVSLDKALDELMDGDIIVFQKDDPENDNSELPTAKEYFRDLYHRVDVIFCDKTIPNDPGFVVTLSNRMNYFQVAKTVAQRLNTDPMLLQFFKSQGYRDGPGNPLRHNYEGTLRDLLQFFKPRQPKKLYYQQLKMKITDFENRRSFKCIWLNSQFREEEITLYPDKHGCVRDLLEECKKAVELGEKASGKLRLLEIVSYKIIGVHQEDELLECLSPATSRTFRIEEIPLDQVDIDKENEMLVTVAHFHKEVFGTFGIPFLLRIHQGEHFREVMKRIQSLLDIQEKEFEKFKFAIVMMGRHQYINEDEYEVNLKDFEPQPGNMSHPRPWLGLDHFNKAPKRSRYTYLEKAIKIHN
Chain of USP46 (P62068 whole entry): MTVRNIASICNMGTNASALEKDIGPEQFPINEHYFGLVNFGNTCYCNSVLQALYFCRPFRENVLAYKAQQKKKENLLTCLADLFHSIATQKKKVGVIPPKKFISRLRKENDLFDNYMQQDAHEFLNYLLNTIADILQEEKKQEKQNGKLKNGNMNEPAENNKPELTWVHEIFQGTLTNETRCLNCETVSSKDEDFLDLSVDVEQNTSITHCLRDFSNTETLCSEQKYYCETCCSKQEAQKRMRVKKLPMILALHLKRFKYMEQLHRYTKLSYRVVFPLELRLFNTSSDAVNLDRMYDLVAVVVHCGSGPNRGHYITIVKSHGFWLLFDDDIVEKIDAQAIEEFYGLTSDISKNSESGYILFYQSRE
Chain of UniProt O00487 (O00487 whole entry): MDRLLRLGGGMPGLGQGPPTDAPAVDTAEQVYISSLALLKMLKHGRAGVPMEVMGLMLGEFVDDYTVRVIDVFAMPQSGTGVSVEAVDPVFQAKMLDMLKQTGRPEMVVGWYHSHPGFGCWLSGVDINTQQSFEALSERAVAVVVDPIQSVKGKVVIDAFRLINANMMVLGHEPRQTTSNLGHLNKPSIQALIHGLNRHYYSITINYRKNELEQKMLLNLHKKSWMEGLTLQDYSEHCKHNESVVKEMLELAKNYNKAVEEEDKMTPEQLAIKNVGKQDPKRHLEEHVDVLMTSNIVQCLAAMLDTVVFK

Cc1ccc(CN(CCO)C(=O)CCl)cc1
inactive: USP42 -0.148 | USP46 -0.105 | USP47 -0.828 | USP48 -0.292 | USP5 -0.134 | USP54 0.222 | USP7 -0.788 | USP8 -0.664 | USP9X -0.526 | UniProt O00487 -0.0465
